PubChem BioAssay (EPA / NIEHS)
Results filed as inconclusive are left out. Active and inactive are the calls of the source. The calls were made as follows, unless noted: active = hit-call score of the fitted dose curve at least 0.9, where 1 is the maximum; inactive = score below 0.9.

What was measured:
[1] = ATG_DR4_LXR_CIS: Attagene CIS-FACTORIAL HepG2 Assay for human Liver X Receptor (LXR), DR4 submotif (AID 2282929); details: HepG2 Attagene DR4 cis-reporter, mRNA transcription; actives raise or lower the signal
Summary of the method: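 Total RNA from 24 h-treated, MRTU-transfected HepG2 cells underwent reverse transcription, PCR, fluorescent primer extension and restriction digestion before capillary electrophoresis. Both increases and decreases in reporter signal were fitted against DMSO.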

[2] = ATG_AP_1_CIS: Attagene CIS-FACTORIAL HepG2 Assay for human Activator Protein 1 (AP-1) (AID 2282931); details: HepG2 Attagene cis-factorial AP-1 reporter mRNA; actives raise or lower the signal
Summary of the method: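 HepG2, transient cis-reporter transfection; 24 h; readout RT-PCR/CE fluorescence; DMSO baseline, gain and loss fitted.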

[3] = ATG_Ets_CIS: Attagene CIS-FACTORIAL HepG2 Assay for human Erythroblast Transformation Specific (ETS) (AID 2282941); details: HepG2 ETS cis-reporter transcription, actives raise or lower the signal
Summary of the method: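 Multiplexed reporter transcript profiling: HepG2, 24 h treatment, total RNA to cDNA, PCR, 6-FAM labelling, HpaI cut, capillary electrophoresis. Gain- or loss-of-signal fitted against DMSO.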

[4] = molecular target: Hypoxia-inducible factor 1-alpha (Homo sapiens) (UniProt Q16665); test: ATG_HIF1a_CIS: Attagene CIS-FACTORIAL HepG2 Assay for human Hypoxia Inducible Factor 1 (HIF1A) (AID 2282951); details: HepG2 Attagene cis-factorial HIF1a reporter transcription; actives raise or lower the signal
Chain of Hypoxia-inducible factor 1-alpha (Homo sapiens) (Q16665 whole entry, looked up): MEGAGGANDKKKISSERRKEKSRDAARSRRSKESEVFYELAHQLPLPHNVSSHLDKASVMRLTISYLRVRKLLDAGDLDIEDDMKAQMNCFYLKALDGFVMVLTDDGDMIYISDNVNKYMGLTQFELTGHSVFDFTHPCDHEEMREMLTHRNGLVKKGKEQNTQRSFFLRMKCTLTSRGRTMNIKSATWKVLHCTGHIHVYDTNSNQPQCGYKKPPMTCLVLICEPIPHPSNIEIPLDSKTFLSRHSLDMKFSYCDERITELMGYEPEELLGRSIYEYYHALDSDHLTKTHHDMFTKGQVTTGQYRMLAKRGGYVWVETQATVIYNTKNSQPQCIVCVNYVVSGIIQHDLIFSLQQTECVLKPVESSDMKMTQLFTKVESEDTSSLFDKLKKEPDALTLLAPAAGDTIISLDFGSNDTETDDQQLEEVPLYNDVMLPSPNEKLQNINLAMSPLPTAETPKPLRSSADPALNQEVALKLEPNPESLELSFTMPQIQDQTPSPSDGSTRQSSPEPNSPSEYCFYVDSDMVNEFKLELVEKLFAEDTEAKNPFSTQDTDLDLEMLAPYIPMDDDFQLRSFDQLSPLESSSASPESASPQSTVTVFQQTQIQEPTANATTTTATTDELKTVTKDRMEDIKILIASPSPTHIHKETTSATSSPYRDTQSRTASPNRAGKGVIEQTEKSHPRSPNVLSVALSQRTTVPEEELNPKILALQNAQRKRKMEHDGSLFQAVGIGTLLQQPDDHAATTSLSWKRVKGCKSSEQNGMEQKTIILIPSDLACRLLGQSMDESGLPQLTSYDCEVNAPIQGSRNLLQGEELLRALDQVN
Summary of the method: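 After 24 h chemical exposure of reporter-transfected HepG2 cells, reporter cDNA was PCR-amplified, labelled by 6-FAM primer extension (2 min 95 C, 20 s 68 C, 10 min 72 C), HpaI-cut (2 h, 37 C) and analysed by CE.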

[5] = molecular target: Paired box protein Pax-6 (Homo sapiens) (UniProt P26367); test: ATG_Pax6_CIS: Attagene CIS-FACTORIAL HepG2 Assay for human Paired Box 6 (PAX6) (AID 2282956); details: HepG2 CIS-FACTORIAL PAX6 reporter transcription, RNA readout; actives raise or lower the signal
Chain of Paired box protein Pax-6 (Homo sapiens) (P26367 whole entry, looked up): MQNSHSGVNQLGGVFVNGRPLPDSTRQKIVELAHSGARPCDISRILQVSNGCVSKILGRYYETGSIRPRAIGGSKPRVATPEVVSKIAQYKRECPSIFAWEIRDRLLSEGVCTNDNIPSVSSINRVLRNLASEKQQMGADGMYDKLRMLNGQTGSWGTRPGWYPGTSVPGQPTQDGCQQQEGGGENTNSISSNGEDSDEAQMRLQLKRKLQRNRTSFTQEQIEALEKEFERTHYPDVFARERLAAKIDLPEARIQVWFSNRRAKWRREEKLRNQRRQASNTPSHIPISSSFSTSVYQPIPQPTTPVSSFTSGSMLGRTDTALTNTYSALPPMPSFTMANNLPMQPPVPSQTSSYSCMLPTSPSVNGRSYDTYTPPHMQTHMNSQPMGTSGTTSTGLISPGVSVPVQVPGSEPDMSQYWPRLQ
Summary of the method: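 Values derive from bidirectional curve fitting of reporter mRNA signal relative to DMSO. HepG2 cells bearing transfected cis-regulated MRTUs were exposed for 24 h; transcripts were read by RT-PCR and capillary electrophoresis.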

[6] = molecular target: Signal transducer and activator of transcription 3 (Homo sapiens) (UniProt P40763); test: ATG_STAT3_CIS: Attagene CIS-FACTORIAL HepG2 Assay for human Signal Transducer and Activator of Transcription 3 (STAT3) (AID 2282963); details: HepG2, Attagene cis-factorial STAT3 reporter transcription; actives raise or lower the signal
Chain of Signal transducer and activator of transcription 3 (Homo sapiens) (P40763 whole entry, looked up, the tested form may be a part): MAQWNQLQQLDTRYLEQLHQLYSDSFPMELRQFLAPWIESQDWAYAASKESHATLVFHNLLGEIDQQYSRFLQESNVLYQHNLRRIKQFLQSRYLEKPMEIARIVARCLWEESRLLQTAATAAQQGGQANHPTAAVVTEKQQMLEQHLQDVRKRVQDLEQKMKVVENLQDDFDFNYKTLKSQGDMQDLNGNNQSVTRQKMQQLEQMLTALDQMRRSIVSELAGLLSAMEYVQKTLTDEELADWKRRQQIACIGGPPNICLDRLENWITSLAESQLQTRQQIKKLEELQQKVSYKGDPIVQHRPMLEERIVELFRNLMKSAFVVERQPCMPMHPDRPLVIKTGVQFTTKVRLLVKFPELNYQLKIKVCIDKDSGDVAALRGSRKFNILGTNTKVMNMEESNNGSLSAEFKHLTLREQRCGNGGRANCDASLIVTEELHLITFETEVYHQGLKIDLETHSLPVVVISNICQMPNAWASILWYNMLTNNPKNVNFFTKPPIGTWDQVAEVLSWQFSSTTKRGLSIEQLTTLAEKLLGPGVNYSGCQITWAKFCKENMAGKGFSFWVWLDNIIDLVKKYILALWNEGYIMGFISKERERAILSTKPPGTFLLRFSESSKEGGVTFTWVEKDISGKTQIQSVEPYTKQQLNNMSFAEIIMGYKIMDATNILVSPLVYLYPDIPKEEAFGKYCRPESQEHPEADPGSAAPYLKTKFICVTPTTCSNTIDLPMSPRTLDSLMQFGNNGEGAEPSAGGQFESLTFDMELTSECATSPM
Summary of the method: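 Readout: fluorescent reporter mRNA fragments resolved by capillary electrophoresis. Setup: HepG2 transfected with MRTUs reporting endogenous transcription-factor activity, dosed 24 h. Gain or loss of signal fitted bidirectionally against DMSO control.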

[7] = ATG_TA_CIS: Attagene CIS-FACTORIAL HepG2 Assay for human TA Basal Promoter (AID 2282964); details: HepG2 Attagene CIS-factorial TA basal promoter reporter; actives raise or lower the signal
Summary of the method: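 HepG2 cells transiently transfected with multiple reporter units under cis promoter elements, reporting endogenous transcription factor activity; this endpoint tracks the TA basal promoter as background control. Reporter mRNA after 24 h dosing measured by RT-PCR/capillary electrophoresis; bidirectional fits versus DMSO.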

[8] = ATG_TCF_b_cat_CIS: Attagene CIS-FACTORIAL HepG2 Assay for human T-Cell-Factor with beta-catenin (TCF/b-cat) (AID 2282965); details: HepG2 TCF/beta-catenin cis-reporter transcription, actives raise or lower the signal
Summary of the method: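 HepG2, transient MRTU transfection, cis-element-driven reporters (endogenous TFs). 24 h compound exposure. Readout: reporter mRNA by RT-PCR + 6-FAM primer extension, HpaI digest, capillary electrophoresis. Gain/loss fit vs DMSO baseline.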

[9] = ATG_TAL_CIS: Attagene CIS-FACTORIAL HepG2 Assay for human TAL Basal Promoter (AID 2282966); details: HepG2 Attagene cis-factorial TAL promoter reporter; actives raise or lower the signal;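 also: background control endpoint measuring basal TAL promoter reporter mRNA not a specific factor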
Summary of the method: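 Human hepatoma HepG2 cells, transfected with promoter-regulated reporter units, were treated 24 h. Reporter transcript levels, measured through RT-PCR and capillary electrophoresis, were fitted for gain or loss relative to DMSO.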

[10] = molecular target: X-box-binding protein 1 (Homo sapiens) (UniProt P17861); test: ATG_Xbp1_CIS: Attagene CIS-FACTORIAL HepG2 Assay for human X-box Binding Protein 1 (XBP1) (AID 2282972); details: HepG2 XBP1 cis-element reporter, Attagene multiplex; actives raise or lower the signal
Chain of X-box-binding protein 1 (Homo sapiens) (P17861 whole entry, looked up): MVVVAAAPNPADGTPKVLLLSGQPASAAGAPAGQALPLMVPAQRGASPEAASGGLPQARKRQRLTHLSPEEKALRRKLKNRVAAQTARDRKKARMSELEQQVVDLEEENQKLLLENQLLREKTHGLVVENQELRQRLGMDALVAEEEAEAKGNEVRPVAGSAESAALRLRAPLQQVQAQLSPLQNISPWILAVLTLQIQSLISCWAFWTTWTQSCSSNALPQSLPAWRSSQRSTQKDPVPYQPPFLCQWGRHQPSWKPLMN
Summary of the method: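 Human hepatoma HepG2, cis-element reporter system, 24 h treatment; mRNA quantified by RT-PCR/CE fluorescence; fit relative to DMSO.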

[11] = molecular target: Transcriptional activator Myb (Homo sapiens) (UniProt P10242); test: ATG_Myb_CIS: Attagene CIS-FACTORIAL HepG2 Assay for human Myeloblastosis (Myb) Proto-Oncogene Transcription Factor (AID 2282986); details: HepG2 Attagene CIS-FACTORIAL Myb reporter transcription; actives raise or lower the signal
Chain of Transcriptional activator Myb (Homo sapiens) (P10242 whole entry, looked up): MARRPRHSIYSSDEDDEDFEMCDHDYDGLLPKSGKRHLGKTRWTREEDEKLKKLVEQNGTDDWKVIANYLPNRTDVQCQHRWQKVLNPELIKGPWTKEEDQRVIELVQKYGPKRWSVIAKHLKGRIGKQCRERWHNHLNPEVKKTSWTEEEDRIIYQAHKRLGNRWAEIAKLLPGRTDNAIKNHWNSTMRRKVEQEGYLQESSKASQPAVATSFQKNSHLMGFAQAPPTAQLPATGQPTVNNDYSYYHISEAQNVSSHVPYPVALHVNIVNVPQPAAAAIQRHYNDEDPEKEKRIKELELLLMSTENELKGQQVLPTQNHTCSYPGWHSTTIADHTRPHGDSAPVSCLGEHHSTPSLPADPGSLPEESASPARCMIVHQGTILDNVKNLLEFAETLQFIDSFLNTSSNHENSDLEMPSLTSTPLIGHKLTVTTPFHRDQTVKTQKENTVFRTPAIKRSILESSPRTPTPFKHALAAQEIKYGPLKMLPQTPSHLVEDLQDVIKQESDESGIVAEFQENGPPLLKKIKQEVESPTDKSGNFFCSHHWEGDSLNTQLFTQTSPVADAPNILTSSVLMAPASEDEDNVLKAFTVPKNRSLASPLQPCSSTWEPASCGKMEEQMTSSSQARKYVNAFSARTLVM
Summary of the method: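 After 24 h of compound dosing, total RNA from transfected HepG2 cells is reverse-transcribed and the reporter sequences amplified, labeled and separated by capillary electrophoresis. Values come from bidirectional fitting against DMSO.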

[12] = ATG_NFI_CIS: Attagene CIS-FACTORIAL HepG2 Assay for human Nuclear Factor I (NFI) (AID 2282989); details: HepG2 cis-regulatory reporter, NFI response element transcription; actives raise or lower the signal
Summary of the method: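 Endogenous TF activity in HepG2 cells transiently transfected with cis-element-driven multiplexed reporter units, read 24 h after dosing. Reporter mRNA quantified by RT-PCR, 6-FAM labelling, HpaI digestion and capillary electrophoresis; bidirectional fit versus DMSO.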

[13] = molecular target: Myc proto-oncogene protein (Homo sapiens) (UniProt P01106); test: ATG_Myc_CIS: Attagene CIS-FACTORIAL HepG2 Assay for human Myelocytomatosis (Myc) Proto-Oncogene Transcription Factor (AID 2282990); details: HepG2, Attagene cis-reporter transcription factor activity; actives raise or lower the signal
Chain of Myc proto-oncogene protein (Homo sapiens) (P01106 whole entry, looked up, the tested form may be a part): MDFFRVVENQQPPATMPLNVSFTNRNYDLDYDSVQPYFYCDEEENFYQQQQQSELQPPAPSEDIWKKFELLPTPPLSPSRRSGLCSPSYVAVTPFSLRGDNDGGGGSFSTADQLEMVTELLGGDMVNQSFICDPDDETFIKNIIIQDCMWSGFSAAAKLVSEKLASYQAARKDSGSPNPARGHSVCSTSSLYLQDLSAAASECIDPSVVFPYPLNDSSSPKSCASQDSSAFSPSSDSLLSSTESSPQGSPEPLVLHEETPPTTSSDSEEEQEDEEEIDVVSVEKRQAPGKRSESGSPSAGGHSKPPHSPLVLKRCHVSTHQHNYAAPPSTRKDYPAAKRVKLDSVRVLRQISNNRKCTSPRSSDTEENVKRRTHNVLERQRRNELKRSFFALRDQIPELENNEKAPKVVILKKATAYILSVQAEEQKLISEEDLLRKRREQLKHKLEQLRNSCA
Summary of the method: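 Read-out: fluorescent reporter mRNA fragments resolved by capillary electrophoresis after RT-PCR. Human HepG2 liver cells carried transfected cis-element reporter units and were dosed for 24 h. Gain or loss of signal fitted relative to DMSO baseline.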

[14] = ATG_NRF2_ARE_CIS: Attagene CIS-FACTORIAL HepG2 Assay for human Nuclear Factor Erythroid 2 Related Factor 2 (NFR2) response to Antioxidant Response Elements (ARE) (AID 2282992); details: HepG2 Attagene ARE/NRF2 reporter, transcription factor activity; actives raise or lower the signal
Summary of the method: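 Fluorescence intensity of reporter-specific cDNA fragments, separated by capillary electrophoresis, reflects mRNA induction in transfected HepG2 cells at 24 h. Activity is fitted bidirectionally, DMSO serving as baseline.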

[15] = ATG_Oct_MLP_CIS: Attagene CIS-FACTORIAL HepG2 Assay for human Octamer-Binding Transcription Factor (Oct) (AID 2282993); details: HepG2 Attagene cis-factorial Oct reporter, mRNA; actives raise or lower the signal
Summary of the method: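 HepG2 cells transiently transfected with cis-element-driven reporter transcription units (endogenous TF activity); 24 h compound exposure. Reporter mRNA quantified by RT-PCR, 6-FAM labelling, HpaI digestion and capillary electrophoresis; bidirectional fit versus DMSO baseline.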

[16] = ATG_XTT_Cytotoxicity: Cytotoxicity Assessment in the Attagene TRANS-FACTORIAL HepG2 Assay (AID 2283584; active = hit-call score of the fitted dose curve at least 0.9, where 1 is the maximum)
Summary of the method: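 24 h chemical exposure of reporter-transfected HepG2; XTT signal loss vs DMSO indicates cytotoxicity.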

[17] = ATG_CRE_CIS: Attagene CIS-FACTORIAL HepG2 Assay for human cAMP Responsive Element (CRE) binding protein 3 (AID 2282926); details: HepG2 CRE cis-reporter, Attagene multiplexed mRNA; actives raise or lower the signal
Summary of the method: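 Liver-derived HepG2, transfected with a CRE-containing reporter panel, exposed 24 h; transcript levels sized and quantified by capillary electrophoresis of labelled amplicons; signal changes either way referenced to vehicle.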

[18] = molecular target: Heat shock factor protein 1 (Homo sapiens) (UniProt Q00613); test: ATG_HSE_CIS: Attagene CIS-FACTORIAL HepG2 Assay for human Heat Shock Transcription Factor 1 (HSE) (AID 2282953); details: HepG2 HSE cis-reporter, Attagene RNA transcription; actives raise or lower the signal
Chain of Heat shock factor protein 1 (Homo sapiens) (Q00613 whole entry, looked up): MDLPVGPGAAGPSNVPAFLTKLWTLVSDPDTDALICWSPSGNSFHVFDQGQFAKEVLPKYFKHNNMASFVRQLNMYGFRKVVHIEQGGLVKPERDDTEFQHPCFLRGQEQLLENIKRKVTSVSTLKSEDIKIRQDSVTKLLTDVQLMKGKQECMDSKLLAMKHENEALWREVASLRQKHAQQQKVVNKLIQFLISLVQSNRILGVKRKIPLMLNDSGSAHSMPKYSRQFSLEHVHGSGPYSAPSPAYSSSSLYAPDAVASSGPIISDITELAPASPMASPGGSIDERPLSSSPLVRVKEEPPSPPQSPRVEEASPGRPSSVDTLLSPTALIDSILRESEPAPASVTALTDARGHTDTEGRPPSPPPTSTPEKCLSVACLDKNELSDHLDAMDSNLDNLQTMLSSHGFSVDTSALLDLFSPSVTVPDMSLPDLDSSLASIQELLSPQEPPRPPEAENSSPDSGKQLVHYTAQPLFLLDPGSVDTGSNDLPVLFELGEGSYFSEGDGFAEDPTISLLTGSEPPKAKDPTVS
Summary of the method: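 HepG2 cells transfected with cis-promoter reporter units sensing endogenous transcription factor activity; reporter mRNA quantified 24 h post-dose by RT-PCR and capillary electrophoresis of 6-FAM-labelled products. Bidirectional fitting against DMSO.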

[19] = molecular target: Nuclear receptor subfamily 1 group I member 2 (Homo sapiens) (UniProt O75469); test: ATG_PXR_TRANS: Attagene TRANS-FACTORIAL HepG2 Assay for human Pregnane X Receptor (PXR) (AID 2283008; active = hit-call score of the fitted dose curve at least 0.9, where 1 is the maximum)
Chain of Nuclear receptor subfamily 1 group I member 2 (Homo sapiens) (O75469 whole entry, looked up, the tested form may be a part): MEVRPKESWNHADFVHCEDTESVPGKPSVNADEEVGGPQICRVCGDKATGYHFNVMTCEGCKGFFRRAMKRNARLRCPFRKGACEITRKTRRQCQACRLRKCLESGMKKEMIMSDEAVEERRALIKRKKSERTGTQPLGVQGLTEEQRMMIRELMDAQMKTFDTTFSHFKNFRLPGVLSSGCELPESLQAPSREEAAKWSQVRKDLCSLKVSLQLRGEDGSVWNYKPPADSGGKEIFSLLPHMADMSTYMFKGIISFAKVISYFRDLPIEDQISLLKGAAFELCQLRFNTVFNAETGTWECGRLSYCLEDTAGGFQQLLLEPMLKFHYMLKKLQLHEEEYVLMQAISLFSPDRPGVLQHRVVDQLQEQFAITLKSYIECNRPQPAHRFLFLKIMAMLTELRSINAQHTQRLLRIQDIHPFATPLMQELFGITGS
Summary of the method: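 Transient HepG2 transfectants carrying multiplexed reporter transcription units; PXR activity read through a Gal4 chimera. 24 h exposure. RT-PCR/CE fluorescence; upward curve fit referenced to DMSO.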

[20] = molecular target: Cellular tumor antigen p53 (Homo sapiens) (UniProt P04637); test: ATG_p53_CIS: Attagene CIS-FACTORIAL HepG2 Assay for human p53 Transcription Factor (AID 2282994); details: HepG2 p53 cis-element reporter, Attagene mRNA; actives raise or lower the signal
Chain of Cellular tumor antigen p53 (Homo sapiens) (P04637 whole entry, looked up): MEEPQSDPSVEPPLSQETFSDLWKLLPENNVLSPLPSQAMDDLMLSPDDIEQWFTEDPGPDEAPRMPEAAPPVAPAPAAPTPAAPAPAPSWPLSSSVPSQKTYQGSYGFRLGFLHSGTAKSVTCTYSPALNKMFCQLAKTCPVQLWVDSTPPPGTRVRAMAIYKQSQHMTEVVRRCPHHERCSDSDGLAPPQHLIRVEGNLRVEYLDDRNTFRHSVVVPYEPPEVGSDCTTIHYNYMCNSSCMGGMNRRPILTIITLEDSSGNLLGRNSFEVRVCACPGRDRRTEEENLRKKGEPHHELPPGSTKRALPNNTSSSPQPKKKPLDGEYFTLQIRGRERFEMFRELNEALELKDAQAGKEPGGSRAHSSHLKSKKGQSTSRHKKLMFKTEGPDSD
Summary of the method: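 Transiently transfected HepG2 (multiple cis reporter transcription units); exposure 24 h; reporter RNA via RT-PCR, 6-FAM extension, 2 h HpaI digest at 37 C, CE detection; DMSO baseline.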

Measured: AC50

C1=CCC=C1
inactive: [1] | [2] | [3] | [4] | [5] | [6] | [7] | [8] | [9] | [10] | [11] | [12] | [13] | [14] | [15] | [16]

c1cc[c]([Bi]([c]2ccccc2)[c]2ccccc2)cc1
active: [1] 5.72 µM | [19] 2.73 µM
inactive: [17] | [3] | [4] | [18] | [5] | [6] | [7] | [8] | [9] | [10] | [11] | [12] | [13] | [15] | [16]

CCO[Si](CCCN)(OCC)OCC
inactive: [17] | [1] | [4] | [18] | [5] | [6] | [7] | [8] | [9] | [10] | [11] | [12] | [13] | [14] | [15] | [20]

CC1=NN(c2cc(Cl)c(S(=O)(=O)O)cc2Cl)C(=O)C1N=Nc1ccc(S(=O)(=O)O)cc1 (stereo not given)
inactive: [1] | [2] | [3] | [4] | [18] | [6] | [7] | [8] | [9] | [10] | [11] | [12] | [13] | [14] | [15] | [20] | [19] | [16]

COc1ccc2ccccc2c1
inactive: [1] | [4] | [18] | [6] | [7] | [8] | [9] | [10] | [11] | [13] | [15] | [20]

Cc1cccnc1
active: [2] 58 µM | [18] 100 µM | [11] 164 µM
inactive: [1] | [4] | [5] | [6] | [7] | [8] | [9] | [10] | [12] | [13] | [15] | [19]

COC(=O)[C@]1(C)CCC[C@@]2(C)[C@H]1CC=C1C=C(C(C)C)CC[C@@H]12
active: [2] 62.4 µM | [18] 26.4 µM | [9] 52.4 µM | [19] 25.1 µM
inactive: [1] | [3] | [4] | [5] | [6] | [7] | [8] | [10] | [11] | [12] | [13] | [15] | [20] | [16]

O=C(O)c1cc(Cl)cc(Cl)c1O
inactive: [1] | [2] | [3] | [4] | [18] | [6] | [7] | [8] | [9] | [10] | [11] | [12] | [13] | [14] | [15] | [20] | [19] | [16]
